Tg IFNy HTS: blocks Toxoplasma gondii growth in the presence of IFN-gamma; Toxoplasma gondii growth in IFN-gamma-treated host cells; active compounds read low; activity change, negative = inhibition, % (no concentration beside the values); hit rate 3.8% among 69,000; AID 1259416; in the data active = activity change below about -70%, passing the limit was not always enough;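 also: host cells are HeLa cells infected with Toxoplasma gondii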
Starred values were filed as active, the others as inactive; ! = a repeat was not active. The sample as a whole holds a higher share of hits than the screen did.

SMILES | Tg IFNy HTS
O=C(CCC1CCCC1)N1CCc2c([nH]c3ccccc23)C1c1ccc(F)cc1 (centres undefined) | -67
CCCc1cc(NCC2(O)CCCNCC2)nc(C)n1 (centres undefined) | 5
CCCCCN(C)C(=O)c1ncn2c1CN(CC1CC1)S(=O)(=O)c1ccccc1-2 | -1
COc1ccc(Cc2cnc(N)nc2N)cc1OC | -79*
Cc1cc(F)ccc1NC(=O)CNS(=O)(=O)NCc1ccccc1 | -4
COc1cccc(C(=O)NCCc2csc(-c3ccc(F)cc3)n2)c1 | -68
COc1ccc(-c2nc3c(s2)CN(S(=O)(=O)c2ccc(OC)cc2)CC3)cc1 | -4
CCCOc1ccc(CNC(=O)c2nnn(Cc3nc(-c4ccc(C)cc4)oc3C)c2C)cc1 | -21
Nc1ncnc2c1c(-c1cccc(OCc3ccccc3)c1)cn2C1CC(CN2CCCC2)C1 (centres undefined) | -74*
CC(c1ccc2c(c1)OCCO2)N(C)C(=O)c1cc2n(n1)CCCN(C)C2 (centres undefined) | 5
CNS(=O)(=O)c1ccc(CCC(=O)NC2CCCOC2)cc1 (centres undefined) | -14
OCc1ccc(CN(Cc2ccncc2)Cc2ccc(F)cc2)o1 | -8
CCOC(=O)C1CCN(C(=O)c2nc(-c3ccc(Cl)cc3)n3c2CCCCC3)CC1 | -69
Cc1ccc2[nH]c(-c3nc(CCN(C)C(=O)c4cccn4C)no3)cc2c1 | 48
C[C@H](CO)N1C[C@H](C)[C@@H](CN(C)Cc2ccc(-c3ccccc3)cc2)Oc2c(NS(C)(=O)=O)cccc2C1=O | -52
O=C(Cn1nc(-c2ccccc2)nc1-c1ccccc1)N1CCCc2ccccc21 | -20
COc1ccc(S(=O)(=O)N(C)C[C@@H]2OCCCC[C@H](C)Oc3ccc(NC(=O)Cc4ccccc4)cc3C(=O)N([C@H](C)CO)C[C@@H]2C)cc1 | -92*
C[C@@H]1CN([C@H](C)CO)S(=O)(=O)c2ccc(C#CC3(O)CCCC3)cc2O[C@H]1CN(C)C(=O)Nc1cccc(F)c1 | -90*
Cc1cc(CSc2nc3ccccc3[nH]2)c(C)cc1CSc1nc2ccccc2[nH]1 | -96*
COc1ccc(C(=O)Nc2cc3c(C)cc(=O)oc3cc2C)o1 | -5
Fc1ccc(-n2nnnc2-c2cnn(-c3ccccc3)c2-c2ccccc2)cc1 | -52
COc1ccc2[nH]c(-c3nc(CCN(C)C(=O)c4ccncc4)no3)cc2c1 | 102
Cc1cc(Nc2nc(N[C@@H](C)c3ccc(F)cc3)c(C#N)cc2F)n[nH]1 | -75*
COc1ccc(CCN2C(=O)N(C)C(=O)C23CCN(C/C=C/c2ccccc2OC)CC3)cc1 | 7
CCC(C(=O)NCc1cc(Cl)c2c(c1)OCCCO2)n1nc(C)cc1C (centres undefined) | 10
SMILES | Tg IFNy HTS
Cc1ccc(-c2coc(-c3ccc(NC(=O)Cc4ccccc4C)cc3)n2)cc1 | -12
Cc1nonc1COc1ccc(C(=O)O)cc1 | -31
Cc1c(C(=O)N(Cc2ccncc2)C2CCN(C)CC2)[nH]c2ccc(F)cc12 | 2
Cn1cc(CN2CCCC2c2cncc(Nc3ccccn3)n2)c2cc(F)ccc21 (centres undefined) | -100*
Cc1nc(CCc2nc3ccccc3[nH]2)cc(NCC2(c3ccccc3)CCOCC2)n1 | -58
CCC(C(=O)NCc1ccccn1)n1c2ccccc2c2cnn(C)c(=O)c21 (centres undefined) | 11
CCc1cc(N2CC(c3ccncc3)C2)nc(N2CCCC2)n1 | -1
N#Cc1c(C(F)(F)F)cc(-c2ccccc2)nc1SCC(N)=O | 30
COc1ccc(C2(CNCc3cc(-c4ccc(Cl)cc4)c[nH]c3=O)CCOCC2)cc1 | 311
COc1ccc(-c2nc3c(s2)CN(C(=O)Nc2ccc(Br)cc2)CC3)cc1 | -93*
COc1ccc(NC(=O)c2ccc(-c3ccc(-c4noc(C)n4)cc3C)cc2)cc1OCCN(C)C | -77*!
CC(NC(=O)c1cccc2ccnn12)c1cn2ccsc2n1 (centres undefined) | 1
Cc1ccc2[nH]c3c(c2c1)CCNC31C(=O)Nc2ccccc21 (centres undefined) | 36
CCN(CC)c1ncnc2c1cnn2CC(=O)NCc1cc(F)cc(F)c1 | 32
CCOc1ccc(C(=O)Nc2ccc3c(c2)CCC(=O)N3CC(C)C)cc1 | -82*
Cc1[nH]c2ccccc2c1CC(=O)NCc1nnc(-c2ccccc2)o1 | 13
Cc1ccc(NC(=O)CN2C(=O)CCc3cc(S(=O)(=O)N4CCCCC4C)ccc32)cc1F (centres undefined) | -47
Fc1ccc(CN(Cc2ccncc2)CC2CCCO2)cc1 (centres undefined) | 4
Cc1cc(C)cc(NC(=O)CC(=O)NCc2ccccc2)c1 | -86*
CN(C)C(=O)N1CCc2ccc(=O)n(CC3CCOCC3)c2CC1 | -51
Cc1nc(C2CCNCC2)sc1-c1ccncn1 | -49
CCCN1C(=O)CCc2cc(NC(=O)c3cc4ccccc4[nH]3)ccc21 | 25
Cc1ccccc1NC(=O)N1CCCC(c2n[nH]c(=O)n2-c2ccccc2)C1 (centres undefined) | -2

Screens (PubChem)
